Reference: PubChem BioAssay (NCI)
This is part of a sample that, as a whole, favours compounds with a hit. Of some 83,000 tested, about 20% had one in any assay.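 Single-dose data. Exposure time 48 hours. Values below 10 considered active.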 Calls of active or inactive are those of the source.

How the values were obtained:
Assay in all cases: NCI-60 one-dose screen, 48 h (100 = growth as untreated, 0 = no growth, -100 = all killed)
Conditions in all cases: 10 µM unless noted
[1] = tested on: NCI-H23 lung
[2] = tested on: NCI-H226 lung
[3] = tested on: NCI-H322M lung
[4] = tested on: HOP-62 NSCLC
[5] = tested on: NCI-H460 lung
[6] = tested on: HOP-92 NSCLC
[7] = tested on: NCI-H522 lung
[8] = tested on: A549/ATCC NSCLC
[9] = tested on: 786-0 renal
[10] = tested on: COLO 205 colon

Measured: growth

O=C(O)CC1CCN(c2ccc3nnc(Cl)n3n2)CC1
inactive: [1] 93.9% | [2] 98.7% | [3] 96.2% | [4] 93.3% | [5] 108% | [6] 96.2% | [7] 96% | [8] 103% | [9] 100% | [10] 107%

COc1ccc(C2C(C#N)=C(/N=C/c3ccc(Cl)cc3)Oc3c2sc2c(C)cccc32)cc1 (stereo not given)
active: [7] -40.8% | [10] -22.3%
inactive: [1] 26.2% | [2] 45.4% | [3] 44.2% | [4] 29.8% | [5] 10.1% | [6] 30.5% | [8] 34.2% | [9] 39.2%

O=C(CCCCCCNC(=O)C(O)(O)C(F)(F)F)Nc1ncc(-c2ccc(Br)cc2)s1
inactive: [3] 12.2% | [9] 14.9%
active: [1] -16% | [2] 4.5% | [4] -6.49% | [5] 0.631% | [6] -23.3% | [7] -44.9% | [8] -15.2% | [10] -55.9%

Cc1c(C(=O)/C=C/c2ccc(Cl)cc2)nnn1-c1ccc2oc(=O)ccc2c1
inactive: [1] 92.9% | [2] 85.4% | [3] 98.5% | [4] 107% | [5] 102% | [6] 79.4% | [7] 88.8% | [8] 103% | [9] 101% | [10] 108%

CNC(=O)c1cc(N2CCc3cc(NC(=O)Nc4ccc(N5CCOCC5)c(C(F)(F)F)c4)ccc32)ccn1
inactive: [1] 18.7% | [2] 35.2% | [3] 56.2% | [4] 12.1% | [6] 14.1% | [7] 45.8% | [8] 43.7% | [9] 27.3% | [10] 26.7%
active: [5] 9.77%

Clc1ccc(CSc2nnc(-c3ccc(Cl)cc3)n2-c2ccccc2)cc1
inactive: [1] 79.8% | [2] 46.1% | [3] 92.7% | [4] 92.4% | [5] 85.8% | [6] 89.5% | [7] 70.1% | [8] 80.3% | [9] 59.7% | [10] 122%

CN1CCN(c2ccc(Nc3nc(NCCNC(=O)c4ccccc4)c4sccc4n3)cc2)CC1
inactive: [1] 74.2% | [2] 108% | [3] 85.2% | [4] 104% | [5] 74% | [6] 69.4% | [7] 68.4% | [8] 67.4% | [9] 45.6% | [10] 56.5%

CCOP(=O)(OCC)OC[C@]12CCC(C)(C)C[C@H]1C1=CC[C@@H]3[C@@]4(C)CC[C@H](OP(=O)(OCC)OCC)C(C)(C)[C@@H]4CC[C@@]3(C)[C@]1(C)CC2
inactive: [1] 53.9% | [2] 66.1% | [3] 83.7% | [4] 82.9% | [5] 51.3% | [6] 27.9% | [7] 51.5% | [8] 44.3% | [9] 66.3% | [10] 66.6%

CC[C@]12C=CCN3CC[C@@]4(c5ccc(OC)cc5N(C)[C@H]4[C@@](O)(C(=O)OC)[C@@H]1OC(=O)CCN1CCc4ccccc4C1)[C@@H]32
inactive: [1] 81.9% | [2] 98.9% | [3] 96.1% | [4] 87.5% | [5] 96.8% | [6] 40.1% | [7] 101% | [8] 87.8% | [9] 92.7% | [10] 74.3%

COc1ccc(/C=N/NC(=O)c2c(N)nn(C)c2Nc2ccccc2)cc1
inactive: [1] 66.9% | [2] 51.6% | [3] 90% | [4] 38.8% | [5] 14.6% | [6] 46.8% | [7] 19.3% | [8] 57.1% | [9] 58% | [10] 35.8%

Cn1ncc2c(C(=O)c3ccc(F)cc3)nc(C(C)(C)C)nc21
inactive: [1] 95.8% | [2] 101% | [3] 97.8% | [4] 94.8% | [5] 101% | [6] 56.4% | [7] 91.8% | [8] 91.9% | [9] 101% | [10] 108%

CCOC(=O)c1ccc(NC2=C(Cl)C(=O)c3nc(C)ccc3C2=O)cc1
inactive: [1] 52% | [2] 85.5% | [3] 96.7% | [4] 113% | [5] 79.3% | [6] 103% | [7] 24.1% | [8] 94.3% | [9] 55.5% | [10] 58.9%

CC(=O)OC[C@@]12Oc3c(cccc3-c3ccc(O)c4c3O[C@]3(COC(C)=O)C(=C4O)C(=O)C[C@H](C)[C@@H]3OC(C)=O)C(O)=C1C(=O)C[C@H](C)[C@@H]2OC(C)=O
inactive: [2] 25.9% | [3] 33.1% | [5] 10.3% | [8] 19.4% | [9] 27.7%
active: [1] 2.54% | [4] 8.14% | [6] -25.2% | [7] -7.22% | [10] -3.3%

C#C[C@]1(O)CC[C@H]2[C@@H]3CC=C4c5sc(Nc6cc(C)cc(C)c6)nc5CC[C@]4(C)[C@H]3CC[C@@]21C
inactive: [1] 14.8% | [2] 38.6% | [3] 40.9% | [4] 20.5% | [5] 12.2% | [6] 31.4% | [7] 42.7% | [8] 21.1%
active: [9] -31.2% | [10] -13.3%

COc1cccc2c1C=CC1(O2)Oc2cccc(OC)c2C=C1C (stereo not given)
inactive: [1] 34.8% | [2] 57.4% | [3] 46.1% | [4] 55.9% | [7] 12.6% | [8] 25.1% | [9] 26.9% | [10] 16.6%
active: [5] 7.1% | [6] -5.13%

Cc1[nH]c(C(=O)Nc2ccc(S(=O)(=O)N3CCCCC3)cc2OCCOCCOCCOCCOCCOCCOCCOCCOCCOc2cc(S(=O)(=O)N3CCCCC3)ccc2NC(=O)c2[nH]c(C)c3c2CCCCC3=O)c2c1C(=O)CCCC2
inactive: [1] 20.8% | [3] 34.1% | [4] 12.5% | [5] 35.6% | [6] 16.9% | [8] 24.1% | [9] 40.2%
active: [2] -2.37% | [7] 0.322% | [10] -30.3%

C[C@]12CC[C@H]3[C@@H](CC=C4C[C@@H](O)CC[C@@]43C)[C@@H]1CC[C@@H]2[C@](C)(O)CCc1cccnc1
inactive: [1] 52.5% | [2] 73.4% | [3] 79.5% | [4] 61.3% | [5] 63.5% | [6] 66.8% | [7] 36.6% | [8] 70.1% | [9] 80.8% | [10] 70.8%

O=C(CSc1nnc(-c2cccs2)n1-c1ccccc1)Nc1ccccc1
inactive: [1] 86% | [2] 64.4% | [3] 84% | [4] 46.7% | [5] 81.8% | [6] 53.3% | [7] 57.7% | [8] 87.7% | [9] 85.1% | [10] 104%

Fc1cccc(Cl)c1/C=N/Nc1nc(N/N=C/c2c(F)cccc2Cl)nc(N2CCCCC2)n1
inactive: [1] 44.8% | [2] 53.9% | [3] 35.8% | [4] 25.9% | [5] 19.9% | [7] 10.4% | [8] 21.6% | [9] 28.3%
active: [6] -1.32% | [10] -16.7%

CN(C)c1ccc(-c2cc(-c3c[nH]c4ccccc34)nc(N)c2C#N)cc1
active: [5] 7.07% | [7] 2.93%
inactive: [1] 54.8% | [2] 62.8% | [3] 69.5% | [4] 33.3% | [6] 27.5% | [8] 25.4% | [9] 17.5% | [10] 22.1%

COc1ccc2c(c1)c(/C=N/Nc1ccnc3cc(Cl)ccc13)cn2C
active: [1] -80.5% | [2] -52.3% | [3] -95.1% | [4] -81.1% | [5] -79.1% | [6] -81.7% | [7] -65.4% | [8] -69.7% | [9] -81.3% | [10] -86.6%

CCCN1C=C/C(=C\C(=O)n2ccc3ccccc32)c2ccccc21
inactive: [1] 72.9% | [2] 75.1% | [3] 80.2% | [4] 94.6% | [5] 94.5% | [6] 47.9% | [7] 78.4% | [8] 84.9% | [9] 103% | [10] 96.4%

NCCNC(=O)c1cccc(COc2ccccc2NC(=O)c2cc(Cl)c(Cl)[nH]2)c1
inactive: [1] 98.1% | [2] 96.4% | [3] 102% | [4] 104% | [5] 104% | [6] 107% | [7] 104% | [8] 98.6% | [9] 90.3% | [10] 113%
